# Among all 48,000 sequences or so, about 6,100 (13%) were called active. Rule as the data show it: active = GI50 up to about 1.1 µM and inactive = higher. Many of the other results were omitted from the sample, so actives are more common in it than they were. Results with a measured potency or affinity are listed apart.
# Tested on: SR
row,Substance,GI50 [nM]
1,"CISPLATIN, CHEMBL11359",618
2,"[Bis(aminomethyl)dimethylsilane]tetrachloroplatinum(IV), CHEMBL2146190",3440
3,"[Bis(aminomethyl)pentamethylenesilane]tetrachloropaltinum(IV), CHEMBL2146204",422
4,"mu-(1,7-nanodiamine-N,N')bis-(cis-aminedichloroplatimum (II)), CHEMBL2146215",2780
5,"[Bis(aminomethyl)pentamethylenesilane]dichloropaltinum(II), CHEMBL2146202",1490
6,"[Bis(aminomethyl)tetramethylenesilane]tetrachloropaltinum(IV), CHEMBL2146189",499
7,"[Bis(aminomethyl)diethylsilane]tetrachloroplatinum(IV), CHEMBL2146203",382
8,"[Bis(aminomethyl)tetramethylenesilane]dichloropaltinum(II), CHEMBL2146205",3520

# Source: ChEMBL document CHEMBL1201862, “PubChem BioAssay data set” (2004)
